Key:
Assay type in all cases: functional
[1] = biological target: Solute carrier family 2, facilitated glucose transporter member 1 (Homo sapiens) (UniProt P11166); test: ST_JUDE_LEISH: Cytotoxicity at 2uM final concentration against transgenic Leishmania Mexicana promastigotes LmGLUT1 that are glucose transport deficient and complemented with the human glucose transporter GLUT1. Activity is measured by DNA content using SYBR green in vitro
[2] = biological target: Hexose transporter 1 (Plasmodium falciparum) (UniProt O97467); test: ST_JUDE_LEISH: Cytotoxicity at 2uM final concentration against transgenic Leishmania Mexicana promastigotes LmPfHT that are glucose transport deficient and complemented with the Plasmodium falciparum hexose transporter. Activity is measured by DNA content using SYBR green in vitro
[3] = biological target: Glucose transporter (Leishmania mexicana) (UniProt O61059); test: ST_JUDE_LEISH: Cytotoxicity at 2uM final concentration against transgenic Leishmania Mexicana promastigotes LmGT2 that are glucose transport deficient and complemented with the L. Mexicana glucose transporter 2. Activity is measured by DNA content using SYBR green in vitro

Chain of Solute carrier family 2, facilitated glucose transporter member 1 (Homo sapiens) (P11166 whole entry): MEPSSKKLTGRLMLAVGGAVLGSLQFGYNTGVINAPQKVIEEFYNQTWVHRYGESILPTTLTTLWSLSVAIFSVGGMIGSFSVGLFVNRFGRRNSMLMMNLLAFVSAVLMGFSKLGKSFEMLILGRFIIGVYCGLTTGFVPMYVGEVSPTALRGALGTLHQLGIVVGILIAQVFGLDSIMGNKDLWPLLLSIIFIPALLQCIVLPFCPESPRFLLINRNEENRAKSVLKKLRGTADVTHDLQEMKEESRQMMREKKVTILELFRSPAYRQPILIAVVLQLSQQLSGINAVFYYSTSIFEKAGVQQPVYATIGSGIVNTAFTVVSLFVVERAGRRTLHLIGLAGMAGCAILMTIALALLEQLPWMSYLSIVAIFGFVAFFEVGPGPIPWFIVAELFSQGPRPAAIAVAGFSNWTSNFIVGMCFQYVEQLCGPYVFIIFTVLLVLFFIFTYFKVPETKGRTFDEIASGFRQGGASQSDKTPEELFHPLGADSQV

SMILES | inhibition [1] [%] | inhibition [2] [%] | inhibition [3] [%]
Oc1ccc(-c2nc3c4cc(I)ccc4c4ccc(I)cc4c3[nH]2)cc1 | 2.27 | -1.87 | -2.11
CCC(C)NS(=O)(=O)c1ccc2nc(Nc3ccc(C)c(Cl)c3)n(C(C)C(C)C)c2c1 (stereo unspecified) | 2.38 | 2.08 | 1.6
O=C(N/N=C/c1nc2ccccc2[nH]1)c1cccc([N+](=O)[O-])c1 | 2.46 | 1 | 0.25
CN(C)CCC=C1c2ccccc2Sc2c(O)cc(Cl)cc21 | -0.51 | 4.06 | 1.71
N#Cc1ccc(CN2CCC(Oc3ccc(NC(=O)c4cccs4)cc3Cl)C2)cc1 (stereo unspecified) | -0.24 | 3.89 | -0.2
CC(C)(Oc1ccc(Cl)cc1)C(=O)NCCC1CCN(CCCCCNC(=O)/C=C/c2ccc(Cl)c(Cl)c2)CC1 | 6.53 | 7.08 | 2.35
CCCc1cc(Cc2cnc(N)nc2N)ccc1OCCCCCC(=O)OCC | 1.31 | -1.27 | -2.01
CC(C)c1cccc(C(NC(=O)[C@H]2Cc3ccccc3CN2C(=O)c2cccc(N3CCOCC3)c2)C2CCCC2)c1 (stereo partly specified) | 1 | 0.21 | 0.64
Cc1cc(=NN=Cc2cccc(F)c2)c2cccc(C)c2[nH]1 | 2.24 | 3.31 | 0.78
CCCC1(NC[C@@H](O)[C@H](Cc2ccccc2)NC(=O)c2cc(NCC)cc(N3CCCCS3(=O)=O)c2)CCC1 | 4.81 | 2.33 | 2.83
CCCCCOc1ccc(C(O)C(CN2CCCCC2)c2ccccc2)cc1 (stereo unspecified) | 5.64 | 4.91 | 5.39
Cc1cccc2nc(-c3ccc(-c4ccc(CN5CCC(C(N)=O)CC5)cc4)cc3)[nH]c12 | 6.51 | 5.37 | 5.21
COc1ccccc1C1CCN(C2CCC(NC(=O)/C=C/c3ccc(F)c(F)c3)CC2)CC1 (stereo unspecified) | -3.94 | -1.53 | -2.36
O=C(/C=C/c1ccc(Cl)c(Cl)c1)NCCCCCN1CCC(NC(=O)c2cc(Cl)ccc2F)CC1 | 2.96 | 1.12 | -0.02
C[C@@H]([C@@H](CCCCc1ccccc1)C(=O)N[C@H](C(=O)Nc1cccnc1)C(C)(C)C)N(O)C=O | 0.14 | -1.56 | 2.12
Cc1[nH]c2ccccc2c1CC1CCN(CC2CCN(C(=O)/C=C/c3ccc(Cl)c(Cl)c3)CC2)CC1 | 0.92 | 1.33 | 1.79

SMILES | inhibition [1] [%] | inhibition [2] [%] | inhibition [3] [%]
Nc1nc(N)c2c(Oc3cccc(Cl)c3)cccc2n1 | 1.52 | 1.79 | -1.1
Cc1cccc2nc(-c3ccc(-c4cccc(CNCc5cccc(N)c5)c4)s3)[nH]c12 | 2.48 | 1.7 | 2.35
O=C(Nc1cccc(-c2ccc(-c3nc4ccccc4[nH]3)cc2)c1)c1cccnc1 | 6.47 | 0.4 | -0.92
CC[C@H](N/C(=N\c1cccc(Cl)c1Cl)Nc1ccc(C#N)cc1O)c1ccccc1 | 7.88 | 9.4 | 6.46
COc1cc(Cc2cnc(N)nc2N)cc(OCCCCCC(=O)O)c1OC | 6.91 | 5.78 | 5.12
CCn1c(-c2nonc2N)nc2cnc(Oc3cccc(NC(=O)c4ccc(OCCN(C(C)C)C(C)C)cc4)c3)cc21 | 15.1 | 18.2 | 5.45
CS(=O)(=O)c1ccc(CCNCc2ccc(-c3ccc(CN(C(=O)C4CCCC4)C4CCN(Cc5ccccc5)CC4)cc3)nc2)cc1 | 0.69 | 0.71 | -2.64
N#Cc1cccc(C(=O)Nc2ccc(-c3ccc(CN4CCCC4)cc3)cc2)c1 | 7.84 | 6.53 | 3.78
Cc1cc(N2CCCCC2)nc2ccc(NC(=O)c3cccc([N+](=O)[O-])c3)cc12 | 4.97 | 4.4 | 6.58
CCc1ccc(-c2nc3cc(NC(=O)c4cc([N+](=O)[O-])cc([N+](=O)[O-])c4)ccc3o2)cc1 | 2.33 | 1.19 | 2.3
O=C(Nc1cccc(-c2nn3ccccc3c2-c2ccnc(Nc3cccc(N4CCCC4=O)c3)n2)c1)c1cc(F)ccc1F | 2.51 | 3.22 | 1.96
Cc1ccc2c(O)c([N+](=O)[O-])c(O)nc2c1 | -1.72 | 1.03 | 1.6
Cc1ccc2nc(-c3ccc(C(=O)NC4CCN(Cc5ccccc5)CC4)cc3)[nH]c2c1C | 11.5 | 7.69 | 0.84
COc1ccc2c(c1)C(C)(CCCN(C)C)C(=O)N2C (stereo unspecified) | 1.02 | 1.36 | 2.15
Cc1cccc2nc(-c3cccc(-c4cccc(CNCc5cnn(-c6ccccc6)n5)c4)c3)[nH]c12 | 0.8 | 1.43 | 2.51
CCOC(=O)c1c(C)n(-c2ccccc2)c2ccc(O)cc12 | -0.44 | 2.67 | 0.95

Source: ChEMBL document CHEMBL3433997, “St. Jude Leishmania screening dataset” (2016)
